Composite z-score and z-score data for nine compounds are collected here from PubChem BioAssay.

Active and inactive are the calls of the source.

The test system of test [1] is PRMT1 (protein arginine N-methyltransferase 1). The test is described as follows: small molecules binding arginine methyltransferase PRMT1 – biochemical, small-molecule microarray, 635 nm fluorescence, primary screen (AID 1088).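 Further: binding of Prmt1 protein to compounds spotted on small-molecule microarray slides.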 To be noted: higher = more signal.
Test [2] in a line: growth effects on S. cerevisiae YJM789 – YJM789 clinical isolate, OD600, 24 h, basal, primary screen (AID 1089).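 Further: growth of clinical yeast isolate S. cerevisiae YJM 789 seeded 1000 cells per well; test concentration not given here.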 To be noted: higher = more signal, called active from +8 up or from −8 down.
A short description of test [3]: S. pombe growth modifiers, basal conditions – strain 972, OD600, 24 h, no modulator, primary screen (AID 1090).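 Further: basal condition with compound alone and no growth modifier present; test concentration not given here.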 To be noted: S. pombe 972 growth, higher = more signal, called active from +8 up or from −8 down.
Test [4] in a line: budding yeast growth modifiers under rapamycin – strain BY4716, OD600, 96 h, primary screen (AID 1091). Further: test concentration not given here. To be noted: S. cerevisiae BY4716 + rapamycin, higher = more signal, called active from +8 up or from −8 down.
Test [5] deals with Torsin-1A-interacting protein 2 (Homo sapiens) (UniProt Q8NFQ8). The test is described as follows: small molecules binding lysate-expressed LULL1 – cell lysate, human LULL1 lysate, 635/667 nm fluorescence, primary screen (AID 1092).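 Further: probe is lysate of COS7 cells overexpressing human LULL1; score merges per-feature 667 nm fluorescence with signal-to-noise.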 To be noted: small-molecule microarray, hLULL1 lysate binding, 635 nm fluorescence; higher = more signal.
Test [6] in a line: optical density change of DRC41 E. coli – strain DRC41, OD650, 24 h, E. coli filamentation project, primary screen (AID 1093).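 Further: MC1000 strain lacking acrAB efflux and sulA so SOS filamentation is blocked; test concentration not given here.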 As to conditions: E. coli DRC41 growth, higher = more signal, called active from +8 up or from −8 down.
Test [7] can be described thus: probe aLefty2 binding to arrayed compounds – biochemical, biotinylated probe, 635/667 nm fluorescence, primary screen (AID 1094).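 Further: score merges spot fluorescence near 667 nm with spot signal-to-noise ratio.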 To be noted: small-molecule microarray, higher = more signal.
Test [8] deals with Noggin (protein binding on small-molecule microarray). The test is described as follows: small molecules binding Noggin protein – biochemical, 635/667 nm fluorescence, primary screen (AID 1095).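 Further: score merges 667 nm feature fluorescence with signal to noise over triplicate slides.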 To be noted: 635 nm fluorescence, higher = more signal.
The target of test [9] is Neurogenic locus notch homolog protein 3 (Homo sapiens) (UniProt Q9UM47). As to the kind of experiment: small molecules binding NOTCH3 protein – biochemical, 635/667 nm fluorescence, primary screen (AID 1096). To be noted: small-molecule microarray, 635 nm fluorescence, higher = more signal.
A short description of test [10]: probe aEGFR binding to arrayed compounds – biochemical, biotinylated probe, 635/667 nm fluorescence, primary screen (AID 1097).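 Further: probe is a biotinylated anti-EGFR antibody binding compounds printed on slides; score combines fluorescence near 667 nm and signal to noise of each spot.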 As to conditions: small-molecule microarray, higher = more signal.
Test [11] concerns Plasmodium falciparum Sir2 (PF13_0152, Sir2A). As to the kind of experiment: Plasmodium falciparum Sir2A binding compounds – biochemical, small-molecule microarray, 635 nm fluorescence, primary screen (AID 1098).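 Further: score merges spot fluorescence intensity with its signal-to-noise ratio.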 To be noted: fluorescence 635 nm, higher = more signal.
Test [12] is described as follows: probe aDKK1 binding to arrayed compounds – biochemical, biotinylated probe, 635/667 nm fluorescence, primary screen (AID 1099).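 Further: score merges 667nm spot fluorescence with signal to noise across triplicate slides; reference of the scale not given here.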 To be noted: small-molecule microarray, higher = more signal.
Test [13] is described as follows: probe aCHRDL2 binding to arrayed compounds – biochemical, biotinylated probe, 635/667 nm fluorescence, primary screen (AID 1100). To be noted: small-molecule microarray, higher = more signal.
Test [14] is described as follows: change in splice reporter luminescence, either direction, cell-based, HEK293, spliceosome inhibition project, primary screen (AID 1101).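 Further: HEK293 cells carrying a splicing-competent luciferase reporter gene; test concentration not given here.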 To be noted: HEK293 splicing luciferase reporter, 24 h, higher = more signal, called active from +8 up or from −8 down.
Test [15] deals with Fibroblast growth factor 10 (Homo sapiens) (UniProt O15520). As to the kind of experiment: compounds binding fibroblast growth factor 10 – biochemical, small-molecule microarray, 635 nm fluorescence, primary screen (AID 1102). To be noted: FGF10 binding, fluorescence 635 nm, higher = more signal.
For test [16], the system named is glycogen synthase kinase-3 (GSK3A per assay name; protocol says GSK3B). The test is described as follows: compounds binding glycogen synthase kinase-3 – biochemical, small-molecule microarray, 635 nm fluorescence, GSK3A, primary screen (AID 1103). Further: the record names both GSK3A and GSK3B. To be noted: fluorescence 635 nm, higher = more signal.
Test [17] deals with Epidermal growth factor receptor (Homo sapiens) (UniProt P00533). As to the kind of experiment: compounds binding epidermal growth factor receptor – biochemical, small-molecule microarray, 635 nm fluorescence, primary screen (AID 1104).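 Further: score merges 667 nm emission intensity with spot signal to noise over triplicate slides.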 As to conditions: EGFR binding, higher = more signal.
Test [18] concerns the target Follistatin-related protein 3 (Homo sapiens) (UniProt O95633). The test is described as follows: compounds binding follistatin-related protein 3 – biochemical, small-molecule microarray, 635 nm fluorescence, primary screen (AID 1105).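 Further: score merges emission near 667 nm and signal to noise per printed spot across three slides.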 To be noted: FSTL3 binding, higher = more signal.
Test [19] has as its target Dickkopf-related protein 1 (Homo sapiens) (UniProt O94907). As to the kind of experiment: small molecules binding DKK1 protein – biochemical, small-molecule microarray, 635 nm fluorescence scan, primary screen (AID 1106).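 Further: score merges emission near 667 nm with signal to noise over three replicate slides.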 As to conditions: higher = more signal.
Test [20] has as its system Inhibin beta A chain (activin A). As to the kind of experiment: small molecules binding activin A – biochemical, small-molecule microarray, 635 nm fluorescence scan, primary screen (AID 1107).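 Further: mouse activin A protein probed at 4.33 µg/mL on printed slides; score merges bound-protein fluorescence near 667 nm with spot signal-to-noise.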 As to conditions: INHBA, higher = more signal.

Sequence of Torsin-1A-interacting protein 2 (Homo sapiens) (Q8NFQ8 whole entry, looked up): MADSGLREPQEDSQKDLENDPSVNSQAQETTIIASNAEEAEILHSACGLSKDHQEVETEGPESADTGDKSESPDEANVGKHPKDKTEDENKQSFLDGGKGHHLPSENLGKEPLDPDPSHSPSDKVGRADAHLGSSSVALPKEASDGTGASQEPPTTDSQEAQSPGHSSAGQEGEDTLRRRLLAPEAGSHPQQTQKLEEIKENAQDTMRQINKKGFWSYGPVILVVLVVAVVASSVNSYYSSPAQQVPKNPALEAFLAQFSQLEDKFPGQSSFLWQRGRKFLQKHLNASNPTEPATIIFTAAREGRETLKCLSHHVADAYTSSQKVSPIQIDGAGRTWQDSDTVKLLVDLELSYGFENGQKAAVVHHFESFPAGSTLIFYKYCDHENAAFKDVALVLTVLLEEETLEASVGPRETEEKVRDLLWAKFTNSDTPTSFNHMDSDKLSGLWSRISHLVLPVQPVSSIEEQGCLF
Sequence of Fibroblast growth factor 10 (Homo sapiens) (O15520 whole entry, looked up): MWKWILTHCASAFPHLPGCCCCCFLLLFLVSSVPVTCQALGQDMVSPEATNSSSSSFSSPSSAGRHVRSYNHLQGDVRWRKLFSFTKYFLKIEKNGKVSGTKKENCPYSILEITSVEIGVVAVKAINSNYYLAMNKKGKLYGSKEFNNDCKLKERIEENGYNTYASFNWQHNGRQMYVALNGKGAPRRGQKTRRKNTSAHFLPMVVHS
Sequence of Neurogenic locus notch homolog protein 3 (Homo sapiens) (Q9UM47 whole entry, looked up): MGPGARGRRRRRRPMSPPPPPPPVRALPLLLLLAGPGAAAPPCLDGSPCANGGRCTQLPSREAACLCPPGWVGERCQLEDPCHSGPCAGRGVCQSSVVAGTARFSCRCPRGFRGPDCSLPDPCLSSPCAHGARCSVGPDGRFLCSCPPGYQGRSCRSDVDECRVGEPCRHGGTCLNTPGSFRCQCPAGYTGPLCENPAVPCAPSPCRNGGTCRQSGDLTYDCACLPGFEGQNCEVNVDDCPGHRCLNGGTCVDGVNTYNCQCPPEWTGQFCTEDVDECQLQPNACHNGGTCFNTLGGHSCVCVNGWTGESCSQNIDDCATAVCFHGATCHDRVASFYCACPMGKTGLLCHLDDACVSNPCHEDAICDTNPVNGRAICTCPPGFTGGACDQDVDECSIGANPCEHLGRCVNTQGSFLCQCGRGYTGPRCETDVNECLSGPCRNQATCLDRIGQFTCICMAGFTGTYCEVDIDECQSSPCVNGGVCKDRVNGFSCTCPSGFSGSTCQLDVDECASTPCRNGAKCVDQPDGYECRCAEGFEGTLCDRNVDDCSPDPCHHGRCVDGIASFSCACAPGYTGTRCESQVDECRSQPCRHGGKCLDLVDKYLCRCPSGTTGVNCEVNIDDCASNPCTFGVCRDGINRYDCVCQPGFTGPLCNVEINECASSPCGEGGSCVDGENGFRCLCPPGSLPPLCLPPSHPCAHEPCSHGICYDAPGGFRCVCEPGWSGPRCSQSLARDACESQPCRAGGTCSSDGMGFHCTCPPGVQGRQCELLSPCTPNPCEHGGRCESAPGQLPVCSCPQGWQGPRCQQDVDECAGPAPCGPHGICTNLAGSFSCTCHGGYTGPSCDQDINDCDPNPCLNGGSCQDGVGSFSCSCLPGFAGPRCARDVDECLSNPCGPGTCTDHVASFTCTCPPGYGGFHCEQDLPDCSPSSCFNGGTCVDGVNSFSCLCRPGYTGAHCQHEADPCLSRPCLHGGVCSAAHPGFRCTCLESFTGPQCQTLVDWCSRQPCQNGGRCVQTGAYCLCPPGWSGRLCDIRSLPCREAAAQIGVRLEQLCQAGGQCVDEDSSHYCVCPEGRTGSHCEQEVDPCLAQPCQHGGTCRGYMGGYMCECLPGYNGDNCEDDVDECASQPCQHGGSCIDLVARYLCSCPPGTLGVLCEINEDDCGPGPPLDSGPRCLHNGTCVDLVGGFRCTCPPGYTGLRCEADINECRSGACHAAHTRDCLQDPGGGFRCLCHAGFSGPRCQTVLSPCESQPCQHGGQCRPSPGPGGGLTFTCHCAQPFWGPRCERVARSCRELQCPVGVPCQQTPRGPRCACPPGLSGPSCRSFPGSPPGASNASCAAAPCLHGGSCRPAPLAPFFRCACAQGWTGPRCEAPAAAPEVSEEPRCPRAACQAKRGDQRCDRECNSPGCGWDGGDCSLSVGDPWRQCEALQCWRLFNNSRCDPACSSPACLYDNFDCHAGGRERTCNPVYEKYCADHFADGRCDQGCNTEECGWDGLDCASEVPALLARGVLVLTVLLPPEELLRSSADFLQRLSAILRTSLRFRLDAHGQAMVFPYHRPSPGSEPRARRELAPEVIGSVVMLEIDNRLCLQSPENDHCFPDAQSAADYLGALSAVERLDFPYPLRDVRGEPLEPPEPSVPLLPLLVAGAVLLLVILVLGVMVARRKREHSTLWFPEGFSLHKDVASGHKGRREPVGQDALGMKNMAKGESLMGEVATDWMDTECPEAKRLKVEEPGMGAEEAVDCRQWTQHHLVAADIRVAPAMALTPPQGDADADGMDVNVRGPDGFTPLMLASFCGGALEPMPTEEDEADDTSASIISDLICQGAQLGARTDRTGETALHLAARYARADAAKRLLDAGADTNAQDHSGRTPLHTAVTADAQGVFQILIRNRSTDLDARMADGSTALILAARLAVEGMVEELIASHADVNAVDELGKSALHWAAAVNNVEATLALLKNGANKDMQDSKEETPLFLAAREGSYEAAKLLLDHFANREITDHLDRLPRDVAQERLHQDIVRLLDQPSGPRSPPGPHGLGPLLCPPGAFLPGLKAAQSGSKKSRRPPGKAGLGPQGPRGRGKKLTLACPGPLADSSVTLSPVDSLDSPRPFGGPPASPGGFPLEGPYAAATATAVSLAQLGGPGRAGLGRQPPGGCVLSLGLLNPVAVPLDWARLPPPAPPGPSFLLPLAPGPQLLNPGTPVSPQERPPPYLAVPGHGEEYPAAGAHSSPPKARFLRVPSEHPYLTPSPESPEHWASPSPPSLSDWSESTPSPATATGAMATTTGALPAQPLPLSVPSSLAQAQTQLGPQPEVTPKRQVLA
Sequence of Dickkopf-related protein 1 (Homo sapiens) (O94907 whole entry, looked up): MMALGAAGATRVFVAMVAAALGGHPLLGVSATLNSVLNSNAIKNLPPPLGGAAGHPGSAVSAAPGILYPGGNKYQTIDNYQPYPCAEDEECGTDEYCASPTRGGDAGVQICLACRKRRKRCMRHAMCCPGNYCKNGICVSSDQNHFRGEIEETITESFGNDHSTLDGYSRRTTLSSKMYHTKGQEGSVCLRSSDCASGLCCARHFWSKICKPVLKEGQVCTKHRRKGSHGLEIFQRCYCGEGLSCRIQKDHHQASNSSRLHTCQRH
Sequence of Epidermal growth factor receptor (Homo sapiens) (P00533 whole entry, looked up): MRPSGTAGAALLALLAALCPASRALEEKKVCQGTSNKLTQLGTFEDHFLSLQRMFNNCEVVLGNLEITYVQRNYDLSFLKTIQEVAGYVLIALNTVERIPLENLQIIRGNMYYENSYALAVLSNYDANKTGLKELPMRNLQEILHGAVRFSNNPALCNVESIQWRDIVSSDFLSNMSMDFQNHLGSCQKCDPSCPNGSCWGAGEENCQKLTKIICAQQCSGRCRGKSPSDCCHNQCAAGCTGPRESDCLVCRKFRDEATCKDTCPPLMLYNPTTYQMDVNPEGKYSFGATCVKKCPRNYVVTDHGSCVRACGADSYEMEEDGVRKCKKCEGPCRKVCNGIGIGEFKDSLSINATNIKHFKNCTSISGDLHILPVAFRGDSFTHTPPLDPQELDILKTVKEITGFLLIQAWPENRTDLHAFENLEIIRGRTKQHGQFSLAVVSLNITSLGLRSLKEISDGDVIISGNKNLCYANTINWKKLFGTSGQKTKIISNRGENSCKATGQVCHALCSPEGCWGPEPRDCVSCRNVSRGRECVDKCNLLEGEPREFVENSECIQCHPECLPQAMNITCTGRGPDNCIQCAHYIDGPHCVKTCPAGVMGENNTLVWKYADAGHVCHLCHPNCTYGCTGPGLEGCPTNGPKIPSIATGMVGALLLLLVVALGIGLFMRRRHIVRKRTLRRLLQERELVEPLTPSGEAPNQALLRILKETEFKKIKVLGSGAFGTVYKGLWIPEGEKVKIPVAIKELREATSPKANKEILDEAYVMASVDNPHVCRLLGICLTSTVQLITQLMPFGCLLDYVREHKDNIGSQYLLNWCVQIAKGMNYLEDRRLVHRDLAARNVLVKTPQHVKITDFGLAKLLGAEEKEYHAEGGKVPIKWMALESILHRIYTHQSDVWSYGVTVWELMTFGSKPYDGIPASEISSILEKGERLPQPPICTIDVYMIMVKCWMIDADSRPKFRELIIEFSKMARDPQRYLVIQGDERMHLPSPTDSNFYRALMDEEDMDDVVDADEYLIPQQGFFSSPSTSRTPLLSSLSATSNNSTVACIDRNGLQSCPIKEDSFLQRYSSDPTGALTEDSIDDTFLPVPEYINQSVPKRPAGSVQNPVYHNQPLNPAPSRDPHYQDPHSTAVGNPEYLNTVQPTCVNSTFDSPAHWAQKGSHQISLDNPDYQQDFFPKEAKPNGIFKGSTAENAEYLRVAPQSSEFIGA
Sequence of Follistatin-related protein 3 (Homo sapiens) (O95633 whole entry, looked up): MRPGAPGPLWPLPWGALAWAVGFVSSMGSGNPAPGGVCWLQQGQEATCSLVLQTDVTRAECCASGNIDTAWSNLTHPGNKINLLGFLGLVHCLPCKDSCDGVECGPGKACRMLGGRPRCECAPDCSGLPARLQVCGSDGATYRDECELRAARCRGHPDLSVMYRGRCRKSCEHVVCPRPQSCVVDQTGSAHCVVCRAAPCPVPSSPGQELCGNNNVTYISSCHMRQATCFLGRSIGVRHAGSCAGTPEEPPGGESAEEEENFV

Consider `O=C1O[C@@H](c2ccccc2)[C@@H](c2ccccc2)N2[C@@H](c3ccc(O)cc3)[C@]3(C(=O)Nc4ccc(C#CC5(O)CCCCCC5)cc43)[C@@H](C(=O)Nc3nc4ccccc4s3)[C@H]12`, for which the composite z-score worked out at 1.54 in test [1]; 2.56 in test [5]; 0.718 in test [7]; 1.26 in test [8]; 1.07 in test [9]; 0.267 in test [10]. The composite z-score in test [11] came to 0.864; in test [12], 0.051; in test [13] it was 0.546; in test [15], 0.869; in [16], 1.34; in [17] it was 0.736. Also, the composite z-score in test [18] was determined as 1.39; in test [19] it was 0.892; in [20], 0.644. For the same compound, the z-score is 0.775 (inactive) in [2]; -0.399 (inactive) in [3]; 1.06 (inactive) in test [4]; 2.03 (inactive) in test [6]; 0.179 (inactive) in test [14].
With `CO[C@H]1O[C@H](CO)[C@@H](OC(=O)CCc2ccccc2)[C@@H]2OC(=O)[C@H](Cc3cccc(Br)c3)C/C=C/C[C@@H](Cc3cccc(Br)c3)C(=O)O[C@@H]12`, the composite z-score in [1] was 0.922; in test [5] it was 0.8; in test [7], -0.134; in [8] it was -0.6; in [9], -0.791; in test [10], -0.186. The composite z-score in test [11] was 1.6; in [12], 0.385; in [13], 0.874; in test [15], -0.487; in test [16], -0.78; in test [17] it was -1.49. The figures for the composite z-score in test [18], in test [19] and in [20] were -0.753, -0.402 and 0.951, respectively. The z-score in test [2] was -4.85 (inactive); in test [3] it was -4.06 (inactive); in test [4], 3.62 (inactive); in [6], 2.82 (inactive); in test [14] it was -2.19 (inactive).
`CCOC(=O)C1=C[C@@H](c2ccccc2)N(S(=O)(=O)c2ccc(C)cc2)[C@H]1c1ccc(F)cc1`: the composite z-score in test [1] is 1.56; in [5], 3.06; in test [7], -0.0141; in test [8] it was 0.512; in [9], 1.09; in test [10], 0.0624. In addition, the composite z-score was 0.873 in test [11]; 0.362 in test [12]; 0.573 in test [13]; 0.635 in test [15]; 1.29 in test [16]; 0.158 in test [17]. Moreover, the composite z-score turned out to be 1.04 in test [18], 0.675 in test [19] and 0.589 in test [20]. The z-score in test [2] was 0.575 (inactive); in test [3] it was 2.18 (inactive); in test [4], 2.39 (inactive); in test [6], -0.382 (inactive); in [14], -0.162 (inactive).
As to `CCCNC(=O)[C@@H]1c2ccccc2C(=O)N(C2CCCCC2)[C@H]1c1ccc(CO)cc1`, the composite z-score in test [1] came out at 1.53; in test [5] it was 3.01; in [7], 0.0511; in test [8] it was 0.771; in [9], 1.1; in test [10], 0.0634. Also, the composite z-score in [11] worked out at 0.941; in test [12] it was 0.331; in test [13], 0.533; in [15] it was 0.965; in [16], 1.3; in test [17], 0.432. Moreover, the composite z-score in test [18] was 0.958; in test [19], 0.315; in test [20], 0.397. Further, the z-score is -0.104 (inactive) in test [2]; 1.15 (inactive) in [3]; 1.29 (inactive) in [4]; -0.358 (inactive) in test [6]; -0.618 (inactive) in [14].
On to `CCOC(=O)C[C@H]1[C@H](OC(=O)Cc2ccc3c(c2)OCO3)[C@@H](NC(=O)c2ccc3ccccc3c2)c2cc(OCCCO)ccc2N1C(=O)Cc1ccc(OC)cc1`, for which the composite z-score in test [1] was 0.842; in [5] it was 1.73; in [7] it was 0.164; in [8], 0.233; in test [9], 0.719; in [10], -0.0331. Besides, the composite z-score in test [11] was found to be 0.354; in test [12] it was 0.19; in test [13], 0.0248; in test [15] it was 0.491; in test [16] it was 0.397; in [17] it was 0.373. Further, the results for the composite z-score in [18], in test [19] and in [20] were 0.439, 0.435 and 0.147, respectively. The z-score was -2.93 (inactive) in test [2]; -0.366 (inactive) in test [3]; 0.227 (inactive) in test [4]; 1.28 (inactive) in [6]; -1.83 (inactive) in [14].
For the compound `COc1ccc([Si](C)(C)[C@@H]2[C@@H](CCO)O[C@]3(C(=O)N(Cc4ccc(NC(=O)[C@H](C)O)cc4)c4ccccc43)[C@H]2C)cc1`, the composite z-score was 1.47 in test [1]; 2.42 in test [5]; 0.12 in test [7]; 0.123 in test [8]; 0.62 in [9]; -0.102 in [10]. Also, the composite z-score in test [11] was 1.3; in [12] it was 0.305; in [13], 0.161; in test [15], 0.245; in test [16] it was 0.993; in test [17] it was 0.226. Moreover, the composite z-score in [18] was found to be 0.335; in [19], 0.0302; in [20], 0.316. The z-score in [2] is 3.17 (inactive); in test [3], -1.06 (inactive); in test [4], 14.8 (active); in test [6], 1.78 (inactive); in test [14], -4.19 (inactive).
For `C=CCOC(=O)[C@@H]1[C@H]2C(=O)O[C@H](c3ccccc3)[C@H](c3ccccc3)N2[C@H](c2ccc(OCCOC(=O)[C@H]3C[C@H]4C(=O)N[C@@H](CCCCNC(C)=O)C(=O)N4[C@H]3c3ccc(O)cc3)cc2)[C@@]12C(=O)Nc1ccc(I)cc12`, the composite z-score is 1.55 in test [1]; 1.39 in test [5]; -0.0974 in [7]; 1.66 in test [8]; 1.07 in test [9]; 0.0333 in [10]. Also, the composite z-score in test [11] was 1.3; in [12] it was -0.173; in test [13] it was -0.119; in [15], 1.03; in [16] it was 1.28; in [17] it was 0.603. For the same compound, the composite z-score in test [18] was determined as 1.19; in test [19] it was 0.394; in [20] it was 0.565. Besides, the z-score is 1.38 (inactive) in [2]; 0.802 (inactive) in test [3]; 4.48 (inactive) in test [4]; -0.428 (inactive) in [6]; 0.711 (inactive) in test [14].
As for `C=C(COC)/C(=C/C[C@H](OC(C)=O)c1ccc(OCCO)cc1)c1cnc2ccccc2c1`, the composite z-score is 1.46 in test [1]; 1.05 in test [5]; 0.0707 in test [7]; 0.935 in [8]; 1.1 in test [9]; -0.0039 in test [10]. Further, the composite z-score is -0.407 in test [11]; 0.231 in test [12]; -0.146 in [13]; 0.741 in test [15]; 0.844 in [16]; 0.716 in [17]. For the same compound, the composite z-score in test [18] amounted to 1.46; in test [19], 0.766; in test [20] it was 1.8. Further, the z-score in [2] is 1.53 (inactive); in [3], -1.49 (inactive); in test [4], 1.09 (inactive); in [6], 1.12 (inactive); in [14], -1.48 (inactive).
Consider `COC(=O)[C@@]1(Cc2ccccc2CN=[N+]=[N-])N=C(c2ccc(OCCCO)cc2)O[C@H]1c1ccccc1N=[N+]=[N-]`, for which the composite z-score in test [1] is 1.42; in [5] it was 2.18; in test [7], -0.184; in [8] it was 0.0678; in test [9], 0.698; in [10], -0.0372. The composite z-score in [11] is 1.31; in test [12] it was 0.244; in [13] it was 0.973; in [15], 0.752; in test [16], -0.381; in test [17], -0.0185. In addition, the composite z-score in test [18] was -0.0661; in test [19], -0.608; in test [20] it was 0.948. Moreover, the z-score in test [2] is 0.763 (inactive); in test [3] it was 2.17 (inactive); in test [4], 36 (active); in test [6], 0.0738 (inactive); in test [14], -0.298 (inactive).
